According to PubChem BioAssay (NCATS):
Records with an inconclusive call do not appear. Active and inactive are the calls of the source. The call rests on the fitted dose curve; in most records, active means well fitted inhibition curve with a large enough effect; inconclusive means small, poorly fitted or top-dose-only effect; inactive means flat fitted curve, though single readings scatter.

System: CRL-7250
Experiment: qHTS assay to identify novel small-molecules to repurpose for Merkel cell carcinoma treatment (AID 1296009); further: nearly all actives have a fitted effect of over 60% in size
Conditions: MCC and control cell lines, CellTiter-Glo viability, 72 h; series mostly up to 92 µM; activity change, negative = cytotoxicity: at the top concentration
In short: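 72 hr, 37 degree celsius; NPC 8-pt / MIPE 11-pt dose response; compound pinned in DMSO; CellTiter-Glo, 10 min RT, luminescence; normalized to no-cell and DMSO controls.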

Row | Compound | outcome
1 | OCC(O)C(c1c[nH]c2ccccc12)c1c[nH]c2ccccc12 (stereo not drawn) | inactive
2 | CC/C=C\CC1C(CC(=O)O)CCC1OC1OC(CO)C(O)C(O)C1O (stereo not drawn) | inactive
3 | COc1ccc(O[C@@H]2O[C@H](CO)[C@@H](O)[C@H](O)[C@H]2O)cc1OC | inactive
4 | CC1(C)CC[C@]2(C(=O)O)CC[C@]3(C)C(=CCC4[C@@]5(C)C[C@@H](O)[C@H](O)[C@@](C)(CO)C5CC[C@]43C)C2C1 (stereo partly drawn) | inactive [at 17.4 µM]
5 | CC(=O)OCC1(O)CCC2C(COC3OC(CO)C(O)C(O)C3OC(=O)/C=C/c3ccc(O)cc3)=COC(OC(=O)CC(C)C)C21 (stereo not drawn) | inactive [at 17.4 µM]
6 | CC(=O)/C=C/C1(O)C(C)CC(O[C@@H]2O[C@H](CO)[C@@H](O)[C@H](O)[C@H]2O)CC1(C)C (stereo partly drawn) | inactive [at 17.4 µM]
7 | C=C(CO)C(=O)O[C@H]1C[C@@]23O[C@@H]2CC/C(=C/[C@H]2OC(=O)C(=C)[C@H]12)CO[C@H]3O | inactive
8 | CN1CCCC1Cc1c[nH]c2ccc(CCS(=O)(=O)c3ccccc3)cc12 (stereo not drawn) | inactive
9 | N#CC(c1ccnc(OCc2ccc(CN3CCOCC3)cc2)n1)c1nc2ccccc2s1 (stereo not drawn) | inactive
10 | Cc1ncc(Cl)cc1NCc1ccc(C(=O)NC(CC2CCCC2)C(=O)NC2CC2)s1 (stereo not drawn) | inactive
11 | C=C1CC[C@@H]2[C@](C)(CO[C@@H]3O[C@H](CO)[C@@H](O)[C@H](O)[C@H]3O)CCC[C@@]2(C)[C@@H]1CCC1=CCOC1=O | inactive [at 17.4 µM]
12 | CC(=O)c1c(C)cc(O[C@@H]2O[C@H](CO)[C@@H](O)[C@H](O)[C@H]2O)cc1O | inactive
13 | CC1CCC2(OC1)OC1CC3C4CC=C5CC(O)CC(O[C@@H]6OC[C@@H](O)[C@H](O)[C@H]6O)C5(C)C4CCC3(C)C1(O)C2C (stereo partly drawn) | inactive [at 17.4 µM]
